Source: PubChem BioAssay (National Center for Advancing Translational Sciences (NCATS))
AMA1-RON2 inh: qHTS for Inhibitors of AMA1-RON; Towards Development of Antimalarial Drug Lead: Primary Screen; Plasmodium falciparum AMA1 (3D7) - RON2 peptide interaction; AlphaScreen AMA1-biotinylated RON2 peptide binding; Potency, µM (titrated, usually from 58.2 µM), inactives show top-dose activity change, negative = inhibition, actives largely listed as inhibitors; 360,000 compounds, 0.2% hits; AID 720542, 2013; active means well fitted inhibition curve with a large enough effect; inconclusive means small, poorly fitted or top-dose-only effect; inactive means no such curve, though single readings can be large or run the other way;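 further: potency means the concentration at half of the fitted maximal effect; 0% = vehicle wells and -100% = peptide control; nearly all actives have a fitted effect of over 45% in size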
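AMA1 (3D7) with his tag at 25 nM final met compounds first, then biotinylated RON2 peptide at 25 nM; detection used donor plus acceptor beads, 10 µg/mL apiece, read by AlphaScreen after 30 min at room temperature.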
Lassa entry inh: qHTS for Inhibitors of binding or entry into cells for Lassa Virus; Lassa virus pseudotype entry inhibition, cell reporter; Potency, µM (highest dose often 37.9 µM), inactives show at the highest dose activity change, negative = inhibition, actives largely listed as inhibitors; 300,000 compounds, 1.2% hits; calls by dose curve; tested in HEK293 cells; further: potency means the concentration at half of the fitted maximal effect; on the % scale 0 is the no-effect control and ±100 the full control effect; nearly all actives have a fitted effect of over 50% in size
MARV entry inh: qHTS for inhibitors of binding or entry into cells for Marburg Virus | Potency, µM (top dose mostly 37.8 µM), inactives show top-dose activity change, negative = inhibition, actives largely listed as inhibitors | Marburg virus pseudotyped entry inhibition, cell reporter | 300,000 compounds, 1.8% hits | AID 540276, 2011; calls by dose curve; tested in HEK293 cells; further: potency means the concentration at half of the fitted maximal effect; on the % scale 0 is the no-effect control and ±100 the full control effect
CHX counter-1: Cycloheximide Counterscreen for Small Molecule Inhibitors of Shiga Toxin | cell reporter, cycloheximide protein synthesis inhibition counterscreen | max response, % | 300,000 compounds, 12% hits; in the data active means max response mostly above about 13%, no sharp cut-off; inactive means mostly below about 14%; further: read at 38.3 µM for the half of the compounds with a filed dose; 0% is about no effect
Shiga toxin inh: A qHTS for Small Molecule Inhibitors of Shiga Toxin; inhibition, % at 38.7 µM; 290,000 compounds, 9.2% hits; Vero cells, Shiga toxin protein synthesis inhibition reporter; in the data active means inhibition mostly above about 28%, no sharp cut-off; inactive means mostly below about 43%; further: 0% is about no effect
CHX counter-2: Cycloheximide Counterscreen for Small Molecule Inhibitors of Shiga Toxin (Confirmatory) | 510 compounds, 3% hits | Cycloheximide counterscreen, protein synthesis reporter, Shiga toxin assay | Potency, µM (top dose mostly 38.3 µM), inactives show at the highest dose activity (activation), usual class: activators | shares compounds with Shiga toxin inh | AID 2318, 2010; calls by dose curve; further: potency means the concentration at half of the fitted maximal effect; 0% is about no effect
Starred values were filed as active, the others as inactive; ? = inconclusive; . = not tested or not shown; + = active, no number; [ ] = remark or other dose. This is one part of a sample in which hits are shown more often than they occur.

SMILES | AMA1-RON2 inh | Lassa entry inh | MARV entry inh | CHX counter-1 | Shiga toxin inh | CHX counter-2
NS(=O)(=O)c1cc(C(=O)NCC2CCCCC2)ccc1Cl | -3% | 1%[46.1 µM] | -2%[46.1 µM] | -3 | 56* | 2%
CCn1c(SCC(=O)NCc2ccco2)nc2c1c(=O)n(C)c(=O)n2C | -9% | -2% | 12% | -2 | 68* | -1%
COc1ccc(N=Cc2c(O)n(C)c(=O)n(C)c2=O)cc1 | 16% | . | . | 25 | 29 | .
CC(=O)c1ccc(N(CC(=O)NC2CCCCC2)C(=O)CNC(=O)c2ccco2)cc1 | 14% | 2%[46.1 µM] | 3%[46.1 µM] | -6 | -5 | .
COC(=O)c1ccc(C2c3c(oc4cc(C)c(C)cc4c3=O)C(=O)N2c2ccccn2)cc1 (centres undefined) | . | 17%[46.1 µM] | 6%[46.1 µM] | . | . | .
COc1ccc(C(=O)CC(=O)C(=O)Nc2ccc(C)cc2Cl)cc1 | 38% | ? | ? | 9 | 22* | -2%
OC1C[N+]2(CCCCC2)C1 | -4% | 13% | 0% | -2 | 30* | -2%
Cn1c(CCNC(=O)c2ccccc2F)nnc1SCC(=O)Nc1nncs1 | 9% | . | 6%[46.1 µM] | -5 | -8 | .
CSc1nc2ccc(N3C(=O)C4CCCCC4C3=O)cc2s1 (centres undefined) | 6% | -24%[14.3 µM] | 18% | -3 | 38* | ?
CC1=CC[C@@H](COc2ccccc2)O[C@@]2(C1)C(=O)N(Cc1ccc(F)cc1)c1ccccc12 | . | . | -2%[14.2 µM] | . | . | .
Cc1cc(C)cc(CC(=O)N2CCC2(C)C(=O)NS(=O)(=O)c2ccc(Br)cc2)c1 (centres undefined) | -10% | . | . | . | . | .
Brc1ccc(-c2nnc(-c3cccc(Br)c3)o2)cc1 | 19% | 13% | ? | 17 | 25 | .
O=C1c2cccc(O)c2C(=O)c2c(O)cccc21 | . | 5% | 38% | 0 | -6 | .
CN(C(=O)c1ccc2c(=O)n3c(nc2c1)CCCCC3)c1ccccc1 | -22% | -20% | -18% | 13 | + | 4%
Cc1sc(NC(=O)COc2cccc(-n3cnnn3)c2)c(C#N)c1C | 1% | -8% | ? | 2 | 75* | 0%
CCOC(=O)c1cc2sccc2n1CCCN1C(=O)c2ccccc2C1=O | 22% | 0% | -20% | 3 | 110* | 0%
CCCCNC(=O)CCCN1C(=O)c2ccccc2Sc2ncccc21 | . | -3%[46.1 µM] | . | . | . | .
O=C(NNC(=O)c1nc(Cl)ccc1Cl)c1ccc(F)cc1 | 94% | . | . | -2 | 24* | 0%
COc1ccc(CNC(=O)C(OC(=O)c2ccco2)c2ccccc2F)cc1 (centres undefined) | 6% | 11%[46.1 µM] | -11%[46.1 µM] | -1 | 40* | 5%
O=C(COC(=O)c1ccc2c(c1)OCCO2)NCc1ccc(Cl)cc1 | -4% | . | . | . | . | .
COc1ccccc1/C=N/NC(=O)c1ccccc1Cl | -1% | 5% | 7%[46.1 µM] | 15 | 3 | .
COC(=O)[C@]12CCCCC=C1N(Cc1ccc(Cl)cc1Cl)C(=O)[C@H](CC(=O)N1CCCC1)C2 | -14% | . | . | . | . | .
Cc1ccc(S(=O)(=O)N2CCOCC2)cc1NC(=O)COc1cccc(Oc2ccccc2)c1 | 1% | ? | ? | . | . | .
Nc1ccn([C@@H]2O[C@H](C(=O)N3CCCN(Cc4ccccc4F)CC3)[C@@H](O)[C@H]2O)c(=O)n1 | -1% | . | . | . | . | .
CCOC(=O)/C(C(=O)Nc1ccc(Br)cc1)=C1/NC(C)(C)Cc2ccccc21 | 23% | ? | 23% | 11 | 45* | ?
SMILES | AMA1-RON2 inh | Lassa entry inh | MARV entry inh | CHX counter-1 | Shiga toxin inh | CHX counter-2
COc1ccc(-c2cc(-c3ccccc3O)[nH]n2)cc1OC | 38% | ? | -27% | 15 | 81* | 2.5µM*
O=C(CC1CC2CCC1C2)NCCc1ccc(Cl)cc1 (centres undefined) | -5% | 28% | 1%[46.1 µM] | 16 | 49* | 2%
CCOc1ccc(S(=O)(=O)NCCC(=O)N2CC=C(c3ccccc3)CC2)cc1 | 11% | . | . | . | . | .
CSc1ncc(C(=O)Nc2ccc(C)c(Cl)c2)c(-c2ccccc2)n1 | . | 9%[46.1 µM] | . | . | . | .
O=C(O)c1cccc(N2C(=O)C3CC=CCC3C2=O)c1 (centres undefined) | -7% | 13% | 7% | 0 | 3 | .
CCN1CCN(Cc2nnc(-c3ccc(C)cc3)o2)CC1 | 8% | . | . | 5 | 43* | -1%
CCN(CC(=O)Nc1ccc(NC(C)=O)cc1)C(=O)c1ccc(COc2ccc(C(C)(C)C)cc2)cc1 | -9% | . | . | . | . | .
O=C(Nc1ccccc1)c1ccc(S(=O)(=O)N2CCOCC2)cc1 | -13% | 2% | 10% | 5 | 53* | 4%
COc1ccc(C(=O)/C=C/N(C)C)cc1OC | 12% | -8% | -3% | -4 | 2 | .
O=C(NC1CCS(=O)(=O)C1)Oc1ccccc1 (centres undefined) | 1% | -1% | 4% | -6 | -22 | .
COC(=O)c1ccccc1NC(=O)NCc1ccco1 | -1% | -19%[14.3 µM] | 17% | -2 | -9 | .
Cc1ccc(NC(=O)c2c(C(F)(F)F)nn(C)c2Cl)cc1C | -4% | 3% | 6% | -2 | 29* | -2%
O=C(CCn1cnnn1)Nc1ccccc1 | -5% | ? | 5% | 9 | 22* | -3%
CC(=O)Nc1ccc(N2N=C(C)C(N=Nc3ccccc3)C2=O)cc1 (centres undefined) | -3% | 22% | 21% | -2 | 53* | ?
COc1ccc(N2CCN(C(=O)CNC(=O)c3ccco3)CC2)cc1 | 1% | 3% | 5% | -3 | -5 | .
Cn1c(=O)c2ncn(CC(=O)NCCOc3ccccc3)c2n(C)c1=O | -1% | 4% | 15% | 5 | 27* | 0%
COC(=O)c1cc(NC(=O)CSC2=NCCS2)cc(C(=O)OC)c1 | -3% | ? | ? | -4 | 18 | .
Cc1ccc2[nH]c(C)c(CC(=O)O)c2c1 | -5% | 7% | 9% | 7 | 36 | .
N#Cc1ccc(S(=O)(=O)N2CCCCC2c2cc(C(=O)N3CCOCC3)no2)cc1 (centres undefined) | -6% | . | . | . | . | .
O=S(=O)(Nc1nc2ccc(S(=O)(=O)N3CCCC3)cc2s1)c1ccc(F)cc1 | 9% | 3% | 2% | -2 | -18 | .
CS(=O)(=O)N(CC(=O)Nc1ccccc1Sc1ccccc1)C1CCCCC1 | -27% | 5% | ? | 5 | 44* | -1%
Cc1cnc(NC(=O)c2ccc(-c3nc4ccccc4s3)o2)s1 | 87% | -3% | 16% | 11 | 60* | ?
O=C(C(Sc1ccccc1)c1ccccc1)N1CCOCC1 (centres undefined) | 17% | 7% | -2% | -1 | 46* | -4%
